# For part of these data: Measured potencies and affinities stand elsewhere.
# Key:
# [1] = test system: Staphylococcus aureus; assay: Antibacterial activity against Staphylococcus aureus MRSA ATCC 43300 (CO-ADD:GP_020); MIC in CAMBH media using NBS plates, by Resazurin F(560/590); assay type: functional; conditions: Concentration 20 uM, ASSAY_TEST Inhibition of Bacterial Growth, detection method Resazurin, Fluorescence (ex560/em590), MEDIA CAMHB, plate type 384well, CORNING #3640, time 18 hr
# [2] = test system: Acinetobacter baumannii; assay: Antibacterial activity against Acinetobacter baumannii ATCC 19606 (CO-ADD:GN_034); MIC in CAMBH media using NBS plates, by Resazurin F(560/590); assay type: functional; conditions: Concentration 20 uM, ASSAY_TEST Inhibition of Bacterial Growth, detection method Resazurin, Fluorescence (ex560/em590), MEDIA CAMHB, plate type 384well, CORNING #3640, time 18 hr
# [3] = test system: Escherichia coli; assay: Antibacterial activity against Escherichia coli ATCC 25922 (CO-ADD:GN_001); MIC in CAMBH media using NBS plates, by Resazurin F(560/590); assay type: functional; conditions: Concentration 20 uM, ASSAY_TEST Inhibition of Bacterial Growth, detection method Resazurin, Fluorescence (ex560/em590), MEDIA CAMHB, plate type 384well, CORNING #3640, time 18 hr
# [4] = test system: Klebsiella pneumoniae; conditions: Concentration 20 uM; ASSAY_TEST Inhibition of Bacterial Growth; detection method Absorption (OD600); MEDIA CAMHB; plate type 384well; NBS; CORNING #3640; time 18 hr
# [5] = test system: Candida albicans; conditions: 20 µM
# [6] = test system: Cryptococcus neoformans; conditions: Concentration 20 uM; ASSAY_TEST Inhibition of Fungal Growth; detection method Resazurin; Absorption (OD600-OD570); plate type 384well; NBS; CORNING #3640
SMILES,Inhibition [1] [%],Inhibition [2] [%],Inhibition [3] [%],Inhibition [4] [%],Inhibition [5] [%],Inhibition [6] [%]
O=C(Nc1cccnc1)c1cccc([N+](=O)[O-])c1,12.72,4.9,8.22,4.62,7.68,-5.39
Nc1nc2cc([N+](=O)[O-])ccc2[nH]1,15.13,-11.46,3.91,4.78,0.21,-13.6
CCCCSc1cc(O)nc(N)n1,-2.6,-7.06,16.01,10.64,-1.45,-8.65
C#CCSc1nc(-c2ccco2)n[nH]1,6.25,16.42,-3.2,9.41,3.4,-6.15
OCC1CCCC(n2cnc3c(S)ncnc32)O1 (centres undefined),9.66,5.96,6.02,14.91,14,-13.51
O=[N+]([O-])c1nc[nH]c1/C=C\c1ccccc1,6.19,-12.82,5.35,8.67,3.47,10.56
NC(CC(=O)Nc1cc(C(F)(F)F)ccc1Cl)=NO,9.76,-1.74,-6.61,22.22,3.79,-11.78
O=C1CCCc2cc3c(cc21)CC1(C3)Cc2cc3c(cc2C1)C(=O)CCC3,15.97,-9.78,9.88,10.84,3.32,-3.34
Nc1ccccc1-c1nc2cnccc2[nH]1,12.51,-12.24,9.24,2.75,-2.69,-6.41
C#CCOCC1CN(c2ccccc2)C(=O)O1 (centres undefined),-1.12,12.08,6.4,9.96,6.35,-15.19
COc1cc(/C=C2\CCOC2=O)cc(OC)c1OC,4.75,13.86,8.29,12.15,2.88,-2.47
CC(C)(C)N1CCC1CN (centres undefined),2.17,-8.31,10.97,10.11,3.04,-5.34
O=[N+]([O-])c1cc(-c2cccnc2)[nH]n1,-4.13,-4.27,2.34,30.86,1.12,-1.42
N#CC1=CC2CN(Cc3ccccc3)C1C1C(=O)N(c3ccccc3)C(=O)C21 (centres undefined),-0.51,3.07,-13.61,5.72,9.06,18.01
CC(C)COC(=O)NC1c2ccccc2Oc2ccccc21,8.22,-2.15,3.09,8.74,5.64,-2.37
CCCCN1CCN=C1S,9.78,-11.78,10.98,14.43,-2.77,-2.57
Nc1ccc(OC(=O)Nc2ccc(O)cc2)cc1,-11.3,1,-11.72,2.2,-2.4,12.42
CC(C)=C(c1ccc(Cl)cc1)c1c(N)ncnc1N,3.52,-10.84,10.95,14.5,-0.84,-5.15
Cc1cnc2cc(Cl)ccc2c1SCC(=O)O,2.5,10.23,1.72,11.14,11.6,-9.96

# Source: ChEMBL document CHEMBL4296182, “CO-ADD screening of NIH NCI Diversity Set V”
